# Where “and” joins values, the source holds several entries; their conditions need not be identical. Equal values may be shown once. Out of some 300,000 compounds screened, about 37,000 (12%) were called active. Rule as the data show it: active = max response mostly above about 13% (no sharp cut-off); inactive = mostly below about 14%. Shown is part of a subset that was picked to be rich in actives.
# Assay: Cycloheximide Counterscreen for Small Molecule Inhibitors of Shiga Toxin; also: read at 38.3 µM for the half of the compounds with a filed dose; 0% is about no effect
# Conditions: cell reporter, cycloheximide protein synthesis inhibition counterscreen; hits give high values
row,Compound,max response
1,COc1ccc(CNc2ncnc3ccccc23)cc1,-4.12% (inactive)
2,CCOC(=O)c1cccc(NC(=O)CN2C(=O)C3CC=CCC3C2=O)c1 (stereo not drawn),-0.226% (inactive)
3,COCC1CCCN(Cc2nc(-c3ccc4c(c3)OCO4)no2)C1 (stereo not drawn),42.1% (active)
4,CCOC(=O)C1(Cc2ccccc2C)CCCN(C(=O)c2ccc(COC)o2)C1 (stereo not drawn),35.6% (active)
5,O=C(NC1CC1)C1=C[C@H](c2c[nH]c3ccccc23)C[C@H](OCc2ccc(CO)cc2)O1,16.2% (active)
6,COc1ccc(C2C3=C(CCCC3=O)N(CC(=O)O)C3=C2C(=O)CCC3)cc1,-0.955% (inactive)
7,CCOc1cc(NC(=O)c2ccccn2)c(OCC)cc1NC(=O)c1ccc(OC)cc1,-3.64% (inactive)
8,COc1ccc(N2CCN(S(=O)(=O)CCNC(=O)C34CC5CC(CC(C5)C3)C4)CC2)cc1,-6.7% (inactive)
9,O=[N+]([O-])c1ccccc1S(=O)(=O)Nc1cccc2cccnc12,10.3% (inactive) and 10.1% (inactive) and -3.71% (inactive)
10,O=C(Nc1nnc(SCc2ccccc2)s1)c1ccco1,23.3% (active)
11,Cc1cccc(NC(=O)Cn2cc(C(=O)c3ccco3)c3ccccc32)c1,-2.38% (inactive)
12,COc1ccc(C(=O)NC(C)c2nccs2)cc1OC1CCN(C(C)C)CC1 (stereo not drawn),-0.856% (inactive)
13,CCOc1ccc(NC(=S)N2CCC(NC(=O)c3ccccc3)CC2)cc1,-1.64% (inactive)
14,COc1ccc(/C=N/NC(=O)c2cccc(C(F)(F)F)c2)cc1,6.57% (inactive)
15,CNC(=S)N/N=C/c1ccc(OCc2ccccc2)c(Br)c1,-5.52% (inactive)
16,COc1ccc2c(C)c(CCC(=O)NC3CC3)c(=O)oc2c1C,9.57% (inactive)
17,COc1ccccc1NC(=O)c1cc(N2C(=O)C3C4CCC(C4)C3C2=O)ccc1Cl (stereo not drawn),21.1% (inactive)
18,CCOC(=O)c1ccc(N=C2SC(C(=O)NC)CC(=O)N2CCc2ccccc2)cc1 (stereo not drawn),1.86% (inactive)
19,CCN(CC)N=Nc1cccc(NC(C)=O)c1,15.1% (active)
20,O=C(CCCn1c(SCC(=O)c2ccc(F)cc2)nc2ccccc2c1=O)NCc1ccco1,-0.158% (inactive)
21,O=C(NCc1cn2ccsc2n1)Nc1cccc(Cl)c1,-2.26% (inactive)
22,COc1ccc2c(c1OC)C(=O)N(c1ccc(O)cc1)C2,18.3% (active)
23,CN(C)CCOCCOc1ccc(Cl)c2ccccc12,-1.16% (inactive)
24,CCOC(=O)c1sc(-c2cccc([N+](=O)[O-])c2)cc1N,19% (active)
25,CC(C)CC(=O)NC(=S)NCc1ccccc1,3.76% (inactive)
26,O=C(NC1CCCC1)C1CCN(C(=O)Nc2cccc(Cl)c2)CC1,-1.38% (inactive)
27,Cn1cc[n+](C)c1COc1ccc(C=O)cc1,1.36% (inactive)
28,C=C(C)C1CC=C(C)/C(=N\NC(=O)CNc2ccccc2OC)C1 (stereo not drawn),-1.85% (inactive)

# From PubChem BioAssay AID2314 (National Center for Advancing Translational Sciences (NCATS), 2010)
